# Source: PubChem BioAssay (NCATS)
# Inconclusive results are not listed. A call without a number means that no potency is given here. Active and inactive are the calls of the source. Unless noted, the call rests on the fitted dose curve; in most records, active means well fitted curve in the direction sought with a large enough effect; inconclusive means small, poorly fitted or top-dose-only effect, or another doubt; inactive means no such curve, though single readings can be large; an effect the other way counts as inactive or inconclusive.
# Experiments:
# [1] = Quantitative High-Throughput drug screen in 47 multiple myeloma cell lines against the NCATS MIPE library collection: UTMC2_PLB cell viability assay (AID 1919868); settings: CellTiter-Glo ATP luminescence, 48 h; viability (% of DMSO control): at 45.8 µM (top of the series); further: nearly all actives have a fitted effect of over 55% in size; further: potency means the concentration at half of the fitted maximal effect
# Procedure, shortened: (§1)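 500 cells/well per myeloma line exposed to pinned MIPE 4.0 compounds for 48 h at 37 °C, 5% CO2. Viability read as ATP by CellTiter-Glo luminescence, normalised to DMSO-only (100%) and media-only (0%) wells.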
# [2] = Quantitative High-Throughput drug screen in 47 multiple myeloma cell lines against the NCATS MIPE library collection: RPMI8226_ATCC cell viability assay (AID 1919871); further: nearly all actives have a fitted effect of over 30% in size; further: potency means the concentration at half of the fitted maximal effect
# Procedure, shortened: as §1
# [3] = Quantitative High-Throughput drug screen in 47 multiple myeloma cell lines against the NCATS MIPE library collection: OPM2_DSMZ cell viability assay (AID 1919872); further: nearly all actives have a fitted effect of over 30% in size; further: potency means the concentration at half of the fitted maximal effect
# Procedure, shortened: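 Approved and investigational drugs from MIPE 4.0 were added by pin tool to 500 cells per well. After 48 hours at 37C, ATP-based CellTiter-Glo luminescence indicated remaining viability.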
# [4] = Quantitative High-Throughput drug screen in 47 multiple myeloma cell lines against the NCATS MIPE library collection: KMS11_JCRBsus cell viability assay (AID 1919873); further: nearly all actives have a fitted effect of over 50% in size; further: potency means the concentration at half of the fitted maximal effect
# Procedure, shortened: as §1
# [5] = Quantitative High-Throughput drug screen in 47 multiple myeloma cell lines against the NCATS MIPE library collection: KMS28BM_JCRB cell viability assay (AID 1919874); further: nearly all actives have a fitted effect of over 35% in size; further: potency means the concentration at half of the fitted maximal effect
# Procedure, shortened: as §1
# [6] = qHTS for identification of novel therapeutic agents for treatment of microphthalmiaassociated transcription factor (MiT) renal cell carcinoma (RCC) (AID 1963991); settings: CellTiter-Glo, 48 h, stronger effect = lower value
# Procedure, shortened: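 Three TFE3-fusion RCC lines (UOK109, UOK124, UOK145), 500 cells/well in complete medium, were treated with MIPE 4.0 compounds for 48 hours at 37 C. Viability was by CellTiter-Glo luminescence, normalized to DMSO (100%) and empty wells (0%); curves fitted over 11 concentrations.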
# [7] = Quantitative High-Throughput drug screen in 47 multiple myeloma cell lines against the NCATS MIPE library collection: PE2_PLB cell viability assay (AID 1919869); further: nearly all actives have a fitted effect of over 35% in size; further: potency means the concentration at half of the fitted maximal effect
# Procedure, shortened: as §1
# [8] = Quantitative High-Throughput drug screen in 47 multiple myeloma cell lines against the NCATS MIPE library collection: PCM6_Riken cell viability assay (AID 1919870); further: nearly all actives have a fitted effect of over 30% in size; further: potency means the concentration at half of the fitted maximal effect
# Procedure, shortened: as §1
# [9] = qHTS drug screen for cell cycle checkpoint inhibitors in PARPi-resistant BRCA-mutant ovarian cancer cell lines. (AID 1963452; calls by dose curve); settings: PEO1/OlaR viability, CellTiter-Glo luminescence, 96 h, stronger effect = lower value
# Procedure, shortened: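 PEO1, PEO4 and PEO1/OlaR ovarian cancer cells, 600 per well, exposed 96 h at 37C to a dilution series. Viability read by CellTiter-Glo luminescence, normalized to DMSO and empty wells; activity summarized as Z-AUC.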
# [10] = molecular target: Cytochrome P450 3A4 (Homo sapiens) (UniProt P08684); assay: qHTS for inhibitors of CYP3A4 against the NCATS DSHEA and TCM libraries (AID 1919971);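 further: inhibition lowers luminescence from luciferin made by CYP3A4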
# Procedure, shortened: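 Luminescent P450-Glo format: compounds preincubated 15 min with enzyme and luciferin substrate, reaction run 30-45 min after NADPH regeneration solution. Intraplate controls: ketoconazole for CYP3A4 and CYP2C19, sulfaphenazole for CYP2C9.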
# [11] = molecular target: Cytochrome P450 2D6 (Homo sapiens) (UniProt P10635); assay: qHTS for inhibitors of CYP2D6 against the NCATS DSHEA and TCM libraries (AID 1919972)
# Procedure, shortened: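 Luminescent P450-Glo read-out of CYP2D6 turnover of a luciferin substrate after NADPH-driven reaction of 30-45 min at room temperature. Compounds were first preincubated 15 min with enzyme at titrated concentrations; quinidine was the intraplate control.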
# [12] = KB-3-1 P-gp reporter qHTS against the NCATS DSHEA and TCM libraries (AID 1919975)
# Procedure, shortened: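 Parental KB-3-1 cells, 500 cells/well, in DMEM with 10% FBS, exposed 72 h at 37 C to compounds in concentration-response. Viability read by CellTiter-Glo luminescence after 30 min at room temperature.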
# [13] = qHTS Counterscreen for compound interference against the NCATS DSHEA and TCM libraries (AID 1919978); settings: firefly luciferase detection reagent interference, luminescence;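 further: compounds preincubated with 1 µM D-luciferin or buffer before detection reagent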
# Procedure, shortened: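 Firefly luciferase detection reagent was added after compounds (19.5 nM–39.8 uM final) had been incubated 15 min at room temperature with 1 uM D-luciferin or with 100 mM phosphate buffer alone. Luminescence was read after 30 min at room temperature.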
# [14] = Dual reporter qHTS for agonist of Pregnane X Receptor (hPXR) against the NCATS DSHEA and TCM libraries: Fluorescence readout (AID 1920058)
# Procedure, shortened: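 hPXR-Luc HepG2 cells, 2000/well in charcoal-stripped serum, attached 5 h, dosed for ~24 h at 37 °C. Fluorescence read is CellTiter-Fluor viability (Ex/Em 405/540 nm); rifampicin positive, tetraoctyl ammonium bromide (92 µM) cytotoxicity controls.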
# [15] = molecular target: Nuclear receptor subfamily 1 group I member 2 (Homo sapiens) (UniProt O75469); assay: Dual reporter qHTS for agonist of Pregnane X Receptor (hPXR) against the NCATS DSHEA and TCM libraries: Luminescence readout (AID 1920059)
# Procedure, shortened: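 hPXR-Luc HepG2 cells, 2000/well in 5% charcoal-stripped FBS medium, attached 5 h, then exposed 24 h at 37C to compounds. Viability by CellTiter-Fluor, then luciferase luminescence with ONE-Glo.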
# [16] = molecular target: Nuclear receptor subfamily 1 group I member 2 (Homo sapiens) (UniProt O75469); assay: Dual reporter qHTS for antagonist of Pregnane X Receptor (hPXR) against the NCATS DSHEA and TCM libraries: Luminescence Readout (AID 1920060);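 further: HepG2 cells carrying hPXR luciferase reporter stimulated with rifampicin at 2 µM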
# Procedure, shortened: (§2)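 hPXR-Luc HepG2 cells exposed 24 h at 37 C to compounds with 2 uM rifampicin in antagonist mode; luciferase luminescence measured by ONE-Glo, with CellTiter-Fluor viability read beforehand.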
# [17] = Dual reporter qHTS for antagonist of Pregnane X Receptor (hPXR) against the NCATS DSHEA and TCM libraries: Fluorescence Readout (AID 1920061)
# Procedure, shortened: as §2
# [18] = TFE3-RCC UOK109 viability, measured here: UOK109 Z-AUC
# [19] = TFE3-RCC viability, measured here: UOK124 Z-AUC
# [20] = TFE3-RCC viability, measured here: UOK145 Z-AUC
# [21] = measured here: PEO1 parental Z-AUC
# Sequence of Nuclear receptor subfamily 1 group I member 2 (Homo sapiens) (O75469 whole entry, looked up): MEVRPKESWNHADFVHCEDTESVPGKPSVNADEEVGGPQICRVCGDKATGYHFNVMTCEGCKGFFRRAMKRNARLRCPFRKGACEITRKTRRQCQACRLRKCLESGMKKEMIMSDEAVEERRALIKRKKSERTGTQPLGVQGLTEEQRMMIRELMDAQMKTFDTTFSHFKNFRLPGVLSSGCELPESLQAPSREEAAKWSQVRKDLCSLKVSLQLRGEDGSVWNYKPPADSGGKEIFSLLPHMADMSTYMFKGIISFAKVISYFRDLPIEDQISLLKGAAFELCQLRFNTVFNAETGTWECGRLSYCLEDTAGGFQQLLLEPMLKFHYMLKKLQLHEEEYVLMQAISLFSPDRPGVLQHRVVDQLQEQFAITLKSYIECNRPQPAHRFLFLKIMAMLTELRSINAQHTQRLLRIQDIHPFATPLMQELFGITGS
# Sequence of Cytochrome P450 3A4 (Homo sapiens) (P08684 whole entry, looked up): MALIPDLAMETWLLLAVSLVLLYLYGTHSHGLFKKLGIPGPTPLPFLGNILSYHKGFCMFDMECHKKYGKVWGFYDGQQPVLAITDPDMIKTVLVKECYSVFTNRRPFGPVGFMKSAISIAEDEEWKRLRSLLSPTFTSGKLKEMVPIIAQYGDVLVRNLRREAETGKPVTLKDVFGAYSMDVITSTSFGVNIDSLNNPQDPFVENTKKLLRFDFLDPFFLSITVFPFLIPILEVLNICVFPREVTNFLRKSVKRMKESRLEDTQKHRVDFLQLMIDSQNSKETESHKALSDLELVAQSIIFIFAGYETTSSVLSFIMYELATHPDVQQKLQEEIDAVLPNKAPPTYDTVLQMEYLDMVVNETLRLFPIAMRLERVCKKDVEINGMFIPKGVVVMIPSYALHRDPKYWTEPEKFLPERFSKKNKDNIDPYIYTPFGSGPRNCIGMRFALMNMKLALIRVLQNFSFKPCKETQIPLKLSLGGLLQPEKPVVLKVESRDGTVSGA
# Sequence of Cytochrome P450 2D6 (Homo sapiens) (P10635 whole entry, looked up): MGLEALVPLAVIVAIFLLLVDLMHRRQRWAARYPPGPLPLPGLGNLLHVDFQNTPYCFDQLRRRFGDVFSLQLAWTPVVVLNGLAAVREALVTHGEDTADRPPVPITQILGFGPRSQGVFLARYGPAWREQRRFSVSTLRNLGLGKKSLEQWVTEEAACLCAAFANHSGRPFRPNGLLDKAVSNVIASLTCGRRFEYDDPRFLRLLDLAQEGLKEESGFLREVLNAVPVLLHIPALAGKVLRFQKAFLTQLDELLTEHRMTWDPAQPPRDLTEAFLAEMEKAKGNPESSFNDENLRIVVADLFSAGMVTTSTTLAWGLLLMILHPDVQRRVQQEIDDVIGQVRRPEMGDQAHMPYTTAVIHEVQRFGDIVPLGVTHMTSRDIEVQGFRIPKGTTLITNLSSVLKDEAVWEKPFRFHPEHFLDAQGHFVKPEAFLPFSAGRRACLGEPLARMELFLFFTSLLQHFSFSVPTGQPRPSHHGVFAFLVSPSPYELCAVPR
structure (smiles),measurement,setting,value
CO[C@H]1C[C@@H]2CC[C@@H](C)[C@@](O)(O2)C(=O)C(=O)N2CCCC[C@@H]2C(=O)O[C@H]([C@H](C)C[C@@H]2CC[C@H](OP(C)(C)=O)[C@H](OC)C2)CC(=O)[C@H](C)C=C(C)[C@@H](O)[C@@H](OC)C(=O)[C@H](C)C[C@H](C)C=CC=CC=C1C,Potency,[1],inactive
same,Potency,[2],inactive
same,Potency,[3],inactive
same,Potency,[4],inactive
same,Potency,[5],inactive
same,z-score,[6]; [18],0.0461
same,z-score,[6]; [19],0.621
same,z-score,[6]; [20],-0.765
CC(C)(C)C(=O)Oc1ccc2c(c1)nc(NC(=O)c1cccc([N+](=O)[O-])c1)n2CCCO,Potency,[7],inactive
same,Potency,[8],inactive
same,Potency,[2],18.7 µM (active)
same,Potency,[3],inactive
same,Potency,[4],inactive
same,Potency,[5],inactive
same,Z-AUC,[9],-0.205 (inactive)
same,Z-AUC,[9]; [21],0.0755
same,Z-AUC,[9]; measured here: PEO4 Z-AUC,-0.141
O=C1NC(=O)C(=Cc2ccc3nccnc3c2)S1,Potency,[1],3.63 µM (active)
same,Potency,[3],inactive
same,Potency,[5],7.24 µM (active)
O=c1c(-c2ccc(O)cc2)coc2cc(O[C@@H]3O[C@H](CO)[C@H](O)[C@H](O)[C@H]3O)ccc12,Potency,[7],inactive
same,Potency,[8],inactive
same,Potency,[2],inactive
same,Potency,[3],inactive
same,Potency,[4],inactive
same,Potency,[5],inactive
same,outcome,[10],inactive
same,outcome,[11],inactive
same,outcome,[12],inactive
same,max response,[13],1.56% (inactive)
same,outcome,[14],inactive
same,Potency,[15],inactive
same,outcome,[16],inactive
same,outcome,[17],inactive
same,z-score,[6]; [18],0.945
same,z-score,[6]; [19],2.11
same,z-score,[6]; [20],1.28
Cc1ccc(C(C)(O)c2nc3ccccc3s2)c(C)c1 (configuration not stated),Potency,[7],inactive
same,Potency,[8],inactive
same,Potency,[2],inactive
same,Potency,[3],inactive
same,Potency,[4],inactive
same,Z-AUC,[9],0.398 (inactive)
same,Z-AUC,[9]; [21],0.537
same,Z-AUC,[9]; measured here: PEO4 Z-AUC,0.368
CCCCCN(C)CCC(O)(P(=O)(O)O)P(=O)(O)O,Potency,[7],inactive
same,Potency,[8],inactive
same,Potency,[2],inactive
same,Potency,[3],inactive
same,Potency,[4],inactive
same,Potency,[5],inactive
same,Z-AUC,[9],0.387 (inactive)
same,Z-AUC,[9]; [21],1.32
same,Z-AUC,[9]; measured here: PEO4 Z-AUC,1.05
same,z-score,[6]; [18],0.34
same,z-score,[6]; [19],0.128
same,z-score,[6]; [20],0.245
COc1cccc2c1CCCC2CCCN1CCN(C2CCCCC2)CC1 (configuration not stated),Potency,[7],23.5 µM (active)
same,Potency,[8],13.2 µM (active)
same,Potency,[2],14.8 µM (active)
same,Potency,[4],18.7 µM (active)
same,Potency,[5],18.7 µM (active)
same,Z-AUC,[9],0.972 (inactive)
same,Z-AUC,[9]; [21],0.889
same,Z-AUC,[9]; measured here: PEO4 Z-AUC,0.366
Cc1c(O)cccc1C(=O)N[C@@H](CSc1ccccc1)[C@H](O)CN1C[C@H]2CCCC[C@@H]2C[C@@H]1C(=O)NC(C)(C)C,Potency,[7],26.4 µM (active)
same,Potency,[8],18.7 µM (active)
same,Potency,[2],18.7 µM (active)
same,Potency,[3],26.4 µM (active)
same,Potency,[4],18.7 µM (active)
same,Potency,[5],20.9 µM (active)
CON=C(C(=O)N[C@@H]1C(=O)N2C(C(=O)OCOC(=O)C(C)(C)C)=C(C=Cc3scnc3C)CS[C@H]12)c1csc(N)n1,Potency,[7],18.7 µM (active)
same,Potency,[8],20.9 µM (active)
same,Potency,[2],inactive
same,Potency,[3],inactive
same,Potency,[4],inactive
same,Potency,[5],inactive
